# Compound activity from PubChem BioAssay.
# An excerpt weighted towards active compounds, which were near 6% of everything screened.
# D3 antag: D3 dopamine receptor (human) antagonism | P35462 | D3R cells, DiscoveRx beta-arrestin luminescence, antagonist mode; stronger effect = lower value | max response, negative = inhibition, % | 2.5% of 360,000 active; in the data active = max response below about -50%; inconclusive = no clear call, values can overlap the other calls
#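 Cells plated overnight at 1500 cells/well, then exposed to library compounds with dopamine controls for 90 minutes at 37 degrees C. DiscoveRx reagent added for 30–60 minutes at room temperature; luminescence read, quantitative HTS format.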
# D1 ag: human D1 receptor agonism; 1% of 360,000 active; P21728; activation, % at 2 µM; HEK293 T-REx D1 cells, calcium flux, agonist mode; AID 504660; in the data active = activation above about 30%
# Target sequence (P21728 whole entry, looked up): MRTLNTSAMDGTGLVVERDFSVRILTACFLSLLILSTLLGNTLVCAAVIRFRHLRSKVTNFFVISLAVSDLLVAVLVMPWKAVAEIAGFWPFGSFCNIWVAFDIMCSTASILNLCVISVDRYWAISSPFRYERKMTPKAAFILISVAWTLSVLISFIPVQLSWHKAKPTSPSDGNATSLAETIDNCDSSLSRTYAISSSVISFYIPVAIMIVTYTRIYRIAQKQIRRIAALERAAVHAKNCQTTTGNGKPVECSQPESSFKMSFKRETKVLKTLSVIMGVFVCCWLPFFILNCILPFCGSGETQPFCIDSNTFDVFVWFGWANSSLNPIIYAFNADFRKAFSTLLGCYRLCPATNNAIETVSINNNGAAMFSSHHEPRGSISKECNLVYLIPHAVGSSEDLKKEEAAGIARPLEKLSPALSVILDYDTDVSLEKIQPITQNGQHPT
#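 Inducible HEK293 T-REx D1 cells, force-coupled to calcium signalling, were plated at 4000 cells/well with tetracycline and held overnight at 30 C. After no-wash calcium dye loading, compound-evoked calcium rise over 180 s flagged agonists.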
# D1 PAM: enhances dopamine response at the human D1 receptor; P21728; HEK293 TREx D1 cells, calcium flux, dopamine EC20 potentiation; potentiation, % at 10 µM; 0.036% of 360,000 active; AID 504651; in the data active = potentiation above about 30%
# DRD3 agonist: activates the human D3 dopamine receptor; P35462; D3R DiscoveRx beta-arrestin cells, luminescence, 90 min; max activation, %; 0.58% of 410,000 active; in the data active = max activation above about 30%
#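 Cells at 1500/well, incubated overnight, then treated with pinned compounds (dopamine as control) for 90 min at 37 degrees C. DiscoveRx reagent added for 30 - 60 minutes at room temperature; luminescence read.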
# D1 antag: antagonists of human D1 dopamine receptor; 3.2% of 360,000 active; AID 504652; HEK293 TREx D1 cells, calcium flux, dopamine EC80; stronger effect = lower value; activity change, negative = inhibition, % at 10 µM; P21728; in the data active = activity change below about -30%
#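 Using tetracycline-induced force-coupled D1 Hek293 cells and a calcium dye, signals were followed for 180 s after compound, then for 180 s after EC80 dopamine, to detect inhibitors.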
# Numbers stand for hits; i = inactive; ? = inconclusive; nt = not tested or not shown; ! = not confirmed by another sample.
SMILES,D3 antag,D1 ag,D1 PAM,DRD3 agonist,D1 antag
COCC(C)n1c(C)cc(C(=O)COC(=O)c2cc(=O)[nH]c3ccccc23)c1C (stereo not drawn),i,nt,nt,i,nt
COc1ccc(OC)c(CNc2ccc([N+](=O)[O-])cc2C)c1,i,i,i,i,-37
CSc1ccccc1C(=O)C1CCCN(C(=O)CCN2CCCO2)C1 (stereo not drawn),i,i,i,i,i
CCc1ccc(OCCOCC(O)CN2CCN(Cc3ccc(Cl)cc3)CC2)cc1 (stereo not drawn),i,40,i,i,-36
O=C(NCc1ccccc1)c1nc(S(=O)(=O)Cc2ccc(F)cc2)ncc1Cl,nt,i,i,i,-46
CC(=O)c1cc2c(cc1NS(=O)(=O)c1ccccc1)OCO2,i,i,i,i,i
CSc1cccc(NC(=S)Nc2cc(C)ccc2C)c1,i,i,i,i,-40.2
CCOc1ccc(C(=O)CC(NCc2cccs2)C(=O)O)cc1 (stereo not drawn),?,i,i,i,-30
O=S(=O)(Nc1cccc(CCc2ccccn2)c1)c1ccc2ccccc2c1,i,32,i,i,i
Cc1ccc(OCCCCN2CCCCC2)c(C)c1,i,i,i,i,i
Cc1cccc(Nc2nc3ccccc3n3c(N)nnc23)c1,nt,i,i,i,i
CC1=NN(c2nc(N)nc(/C(C#N)=C/c3ccc([N+](=O)[O-])o3)n2)C(C)(C)C1,-61,nt,nt,i,nt
COc1ccc(Cl)cc1NC(=O)NCC1CCN(Cc2cc(C)ccc2C)CC1,-84.9,i,i,i,-31.3
CC(Oc1ccccc1)C(=O)Nc1cccc(-c2nc3ccccc3[nH]2)c1 (stereo not drawn),i,i,i,i,-40.3
CCc1ccc(Nc2n[n+](-c3ccccc3)c(-c3cc(OC)c(OC)cc3Br)s2)cc1,-50.9,i,i,i,i
COC(=O)CN(C(=O)CSc1nnc(-c2cccc(OC)c2)o1)c1ccc(OC)cc1,i,i,i,i,i
O=C(/C=C/c1ccccc1)Nc1ccc(CN2CCOCC2)cc1,i,i,i,i,i
Cn1cccc1/C=N/NC(=O)Cn1cnc2ccccc21,-75.3,i,i,i,i
O=C(COC(=O)CNC(=O)c1ccccc1)NC12CC3CC(CC(C3)C1)C2,i,nt,nt,i,nt
O=C(CSc1nc(=O)n(Cc2ccco2)c2c1CCC2)NCc1ccc(F)cc1,nt,i,i,i,nt
CCNC(=O)c1ccc2nc(Cc3ccccc3)oc2c1,nt,i,i,i,i
CN1CCN(Cc2c(O)ccc3cc(-c4ccc(Cl)cc4)c(=O)oc23)CC1,nt,32,i,i,i
CCNC(=O)CC1C(=O)N(c2ccc(C)cc2)C(=O)N1Cc1ccc(C)cc1 (stereo not drawn),nt,i,i,i,i
N#CC1=C(N)C(C#N)(C#N)C(c2cccnc2)C2CCCC=C12 (stereo not drawn),nt,i,i,nt,-30
COc1ccc(-c2[nH]ncc2CN2CCC(O)(c3ccc(Cl)cc3)CC2)cc1,?,i,i,i,i
SMILES,D3 antag,D1 ag,D1 PAM,DRD3 agonist,D1 antag
CC1=C(C(=O)OC2CCCCC2)C(c2ccc(C)o2)C2=C(CC(C)(C)CC2=O)N1 (stereo not drawn),i,i,i,i,i
O=C1CCN(CCc2ccccc2)CCN1[C@H](COc1ccccc1)c1ccccc1,i,i,i,i,i
Cc1nc(Br)c(Br)c(C)c1Br,i,i,i,i,-30.7
CCN1Cc2c(/C=C/c3ccccc3)nc3ccc(OC)cc3c2N(c2cccc(Cl)c2)C1,i,i,i,i,-63
FC(F)(F)c1cnc(Oc2cccc3ccccc23)c(Cl)c1,i,i,i,i,i
O=c1cc(CSc2nnc(Nc3ccccc3)s2)nc2sccn12,i,i,i,i,i
CCN(CCNc1ccc(Cl)cc1[N+](=O)[O-])C(=O)c1cc([N+](=O)[O-])c(N(C)C)cc1OC,i,i,i,i,-80
O=C1CC(c2ccc(S(=O)(=O)NCc3ccncc3)cc2)CN1 (stereo not drawn),i,i,i,i,-34
O=c1[nH]nnc2cc(Cl)ccc12,i,nt,nt,i,nt
CCOC(=O)c1nnc(-c2cccs2)nc1Oc1ccc(Cl)cc1,-67,i,i,i,i
CCn1c(CNc2ccccc2Cl)nnc1SCCN1CCCCC1,-59.7,i,i,i,i
COc1cccc(CNc2ccc([N+](=O)[O-])cc2C)c1,i,i,i,i,i
CC(C)(C)NC(=O)C1C(c2ccccc2)=Nc2ccccc2N1C(=O)c1ccc(C(F)(F)F)cc1 (stereo not drawn),i,nt,nt,i,nt
N#Cc1nc(COc2ccccc2)oc1NCCCn1ccnc1,i,i,i,i,-32.8
O=C(CSC1=NC(=O)C(c2ccccc2)C(=O)N1)Nc1cccc(Cl)c1 (stereo not drawn),i,i,i,i,-32.7
O=[S+]([O-])(c1ccc2ncsc2c1)N1CCN([S+](=O)([O-])c2c(F)cccc2F)CC1,nt,i,i,nt,i
CC(CCc1ccc(O)cc1)NCC(O)c1ccc(O)cc1 (stereo not drawn),nt,nt,nt,59,nt
CCC(=O)c1ccccc1OCCN1CCN(CC)CC1,i,i,i,i,i
CCOC(=O)CNC(=O)N1CCc2cc(S(=O)(=O)N3CCC(C)CC3)ccc21,nt,i,i,i,i
O=[N+]([O-])c1ccc(-n2nncc2-c2ccccc2)cc1,i,i,i,i,i
CN(C)c1ccc(C2C3=C(CCCC3=O)OC3=C2C(=O)CCC3)cc1,-55.4,i,i,i,i
CCCCn1nnnc1C(c1ccccc1)N1CCN(C/C=C/c2ccccc2)CC1 (stereo not drawn),-71,nt,nt,i,nt
Cc1cc2c(s1)c1cnn(Cc3cccc(C(F)(F)F)c3)c(=O)c1n2C,nt,i,i,nt,i
C/C(=N/Nc1ccnc2cc(Cl)ccc12)c1ccc(O)cc1,-54,i,i,i,i
COC(=O)c1[nH]c2ccc(C)cc2c1NC(=O)Oc1ccccc1,i,i,i,i,i
SMILES,D3 antag,D1 ag,D1 PAM,DRD3 agonist,D1 antag
O=C(O)/C=C/C(=O)NNC(=O)c1ccccc1Br,i,i,i,i,-40.6
COc1ccc(NC(C)=O)cc1NC(=O)CCn1c(=O)sc2ccccc21,i,i,i,i,i
CCOC(=O)/C(=N/Nc1ccc(OC)cc1)N1CCCc2ccccc21,i,i,i,i,-42
O=C(CC1Sc2ccccc2NC1=O)c1ccc(Br)cc1 (stereo not drawn),i,i,i,i,-55.8
Cc1ccc(C)c(OCCCCN2CCCCC2)c1,-67,i,i,i,i
COc1cc(NCCCCCCCN)c2ncccc2c1,i,i,i,i,i
OC[C@]1(O)OC[C@@H](O)[C@H](O)[C@@H]1O,nt,nt,nt,i,nt
